Assay results published in PubChem BioAssay (NCATS).
Inconclusive results are not listed. Entries that show only a call come without a potency. The source made the active and inactive calls. Calls follow the shape of the dose curve; as a rule, active = well fitted curve in the direction sought with a large enough effect; inconclusive = small, poorly fitted or top-dose-only effect, or another doubt; inactive = no such curve, though single readings can be large; an effect the other way counts as inactive or inconclusive.

System: not listed separately
Experiment: Primary qHTS for inhibitors of La Crosse Virus (LACV) - induced cell death in SH-SY5Y cells (AID 1508616);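 also: top concentration of the series differs between compounds; higher means more rescue of cells from virus-induced death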
Conditions: SH-SY5Y LACV cytopathicity rescue, ATP luminescence, 6 d; series mostly up to 9.63 µM
Procedure, shortened: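 Readout was luminescence from ATPLite 1step added after a 6-day LACV infection (0.01 MOI) of SH-SY5Y cells that had received pin-transferred compound 24 hr after seeding.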

| Structure (SMILES) | Potency |
| --- | --- |
| CCCC[C@@]1(C2CCCC2)Cc2cc(OCC(=O)O)c(Cl)c(Cl)c2C1=O | inactive |
| N[C@@H](CCCC(=O)O)C(=O)O | inactive |
| NC(N)=NC(N)=Nc1cccc(Cl)c1 | inactive |
| O=c1onc2cnc3ccccc3n12 | inactive |
| CO/N=C(\C(=O)N[C@@H]1C(=O)N2C(C(=O)O)=C(CSc3nc(=O)c(O)nn3C)CSC12)c1csc(N)n1 (stereo partly drawn) | inactive |
| CCCCCCCCCCCCCCSCC(=O)O | inactive |
| C=CCN1CCc2cc(O)c(O)cc2C(c2ccccc2)C1 (stereo not drawn) | inactive |
| CCCn1c(=O)c(C)cn2nc(N)nc12 | inactive |
| CC(=O)N[C@@H](Cc1c[nH]c2ccccc12)C(=O)OCc1cc(C(F)(F)F)cc(C(F)(F)F)c1 | inactive |
| Nc1ncnc2c1ncn2C1CCCC1 | inactive |
| Nc1nc2c(cnn2CCc2ccccc2)c2nc(-c3ccco3)nn12 | inactive |
| CCCCCCC/C=C\CCCCCCCCC(=O)O | inactive |
| CC(N)=NCCCC[C@@H](N)C(=O)O | inactive |
| COc1cc(/C=C(\C#N)C(=O)Nc2nnc(C(F)(F)F)s2)ccc1OCc1ccc(C(F)(F)F)cc1C(F)(F)F | inactive |
| O=C(O)C1CCCNC1 (stereo not drawn) | inactive |
| CC(O)C(O)[C@H]1CNc2nc(N)[nH]c(=O)c2N1 (stereo partly drawn) | inactive |
| CCn1c(=O)[nH]c2cc(Cl)c(Cl)cc21 | inactive |

| Structure (SMILES) | Potency |
| --- | --- |
| CCCCCCCCCCC/C=C\C(C)(C)/C=C\CCCC(=O)O | inactive |
| CC1CCN(CC[C@H]2CCCN2S(=O)(=O)c2cccc(O)c2)CC1 | inactive |
| O=C(O)/C(=C/c1c(C(=O)O)[nH]c2cc(Cl)cc(Cl)c12)c1ccccc1 | inactive |
| O=C(O)c1ccccc1Nc1cccc(OCc2ccc3ccccc3n2)c1 | inactive |
| C[C@@H](NCCc1ccc(O)cc1)[C@@H](O)c1ccc(O)cc1 | inactive |
| Oc1ccc(/C=C/c2ccc(/C=C/c3ccc(O)cc3)c(Br)c2)cc1 | inactive |
| N[C@@H](Cc1ccc(O)c(I)c1)C(=O)O | inactive |
| COc1ccccc1N1CCN(CCCNc2c(C)c(=O)n(C)c(=O)n2C)CC1 | inactive |
| CCCc1c(-c2ccc(O)cc2)nn(-c2ccc(O)cc2)c1-c1ccc(O)cc1 | inactive |
| CN(C)CCCc1cc(C(=O)Nc2ccc(-c3ccncc3)cc2)ccc1O | inactive |
| Oc1cc(O)c2c(c1)O[C@H](c1ccc(O)c(O)c1)[C@@H](O)C2 | inactive |
| NC[C@@H]1O[C@H](c2ccccc2)Cc2c1ccc(O)c2O | inactive |
| Cc1cc(Cn2cnc3c2C[C@@H](C(=O)O)N(C(=O)C(c2ccccc2)c2ccccc2)C3)ccc1N | inactive |
| O=[N+]([O-])c1cccc2cn[nH]c12 | inactive |
| CC(C)[C@@H]1CC[C@@H](C)C[C@@H]1P(=O)(c1ccccc1)c1ccccc1 | inactive |
| C=CCN1CCc2c(cc(O)c(O)c2Br)[C@@H](c2ccccc2)C1 | inactive |
| CCN1C(=O)C=CC1=O | inactive |

Target: Calcium and integrin-binding protein 1 (Homo sapiens) (UniProt Q99828)
Experiment: Validation qHTS for Identification of Calcium Integrin Binding protein 1 (CIB1) Competitor (AID 1508618)
Conditions: CIB1-GST / FITC-alphaIIb peptide fluorescence polarization; series mostly up to 114 µM
Procedure, shortened: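 In this qHTS validation, the LOPAC set (up to 114 uM) was tested for blocking CIB1 binding to a fluorescein-tagged alphaIIb peptide, with FP detection at 480/540 nm.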

Calcium and integrin-binding protein 1 (Homo sapiens), sequence (Q99828 whole entry, looked up): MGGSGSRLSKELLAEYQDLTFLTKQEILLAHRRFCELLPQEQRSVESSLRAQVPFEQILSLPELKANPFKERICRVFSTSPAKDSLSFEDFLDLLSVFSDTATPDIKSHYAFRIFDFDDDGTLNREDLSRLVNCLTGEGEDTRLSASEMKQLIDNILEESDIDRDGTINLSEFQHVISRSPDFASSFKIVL

| Structure (SMILES) | Potency |
| --- | --- |
| N[C@@H](CCCC(=O)O)C(=O)O | inactive |
| CN(C)S(=O)(=O)c1ccc2c(c1)/C(=C/c1cc3c([nH]1)CCCC3)C(=O)N2 | inactive |
| NC(N)=NC(N)=Nc1cccc(Cl)c1 | inactive |
| CCCCCCCCCCCCCCSCC(=O)O | inactive |
| O[Si](CCCN1CCCCC1)(c1ccc(F)cc1)C1CCCCC1 (stereo not drawn) | inactive |
| CCCn1c(=O)c(C)cn2nc(N)nc12 | inactive |
| Nc1ncnc2c1ncn2C1CCCC1 | inactive |
| CC(N)=NCCCC[C@@H](N)C(=O)O | inactive |
| CC(O)C(O)[C@H]1CNc2nc(N)[nH]c(=O)c2N1 (stereo partly drawn) | inactive |
| CCn1c(=O)[nH]c2cc(Cl)c(Cl)cc21 | inactive |
| CC1CCN(CC[C@H]2CCCN2S(=O)(=O)c2cccc(O)c2)CC1 | inactive |
| C[C@@H](NCCc1ccc(O)cc1)[C@@H](O)c1ccc(O)cc1 | inactive |
| Oc1ccc(/C=C/c2ccc(/C=C/c3ccc(O)cc3)c(Br)c2)cc1 | inactive |
| N[C@@H](Cc1ccc(O)c(I)c1)C(=O)O | inactive |
| COc1ccccc1N1CCN(CCCNc2c(C)c(=O)n(C)c(=O)n2C)CC1 | inactive |
| CCCc1c(-c2ccc(O)cc2)nn(-c2ccc(O)cc2)c1-c1ccc(O)cc1 | inactive |
| CN(C)CCCc1cc(C(=O)Nc2ccc(-c3ccncc3)cc2)ccc1O | inactive |
| CC[n+]1c(/C=C/C=C2/N(C)c3ccccc3C2(C)C)sc2ccccc21 | inactive |
| N=C(N)c1ccc(OCCCCCOc2ccc(C(=N)N)cc2)cc1 (tested in a mixture with another compound) | inactive |
| Oc1cc(O)c2c(c1)O[C@H](c1ccc(O)c(O)c1)[C@@H](O)C2 | inactive |
| NC[C@@H]1O[C@H](c2ccccc2)Cc2c1ccc(O)c2O | inactive |
| CC(C)[C@@H]1CC[C@@H](C)C[C@@H]1P(=O)(c1ccccc1)c1ccccc1 | inactive |
| C=CCN1CCc2c(cc(O)c(O)c2Br)[C@@H](c2ccccc2)C1 | inactive |
| CCN1C(=O)C=CC1=O | inactive |

System: not listed separately
Experiment: Primary qHTS for small molecule stabilizers of the endoplasmic reticulum resident proteome: Secreted ER Calcium Modulated Protein (SERCaMP) assay (AID 1508630)
Conditions: SH-SY5Y GLuc-SERCaMP (Gaussia luciferase released on ER calcium loss) secretion, thapsigargin, luminescence; series mostly up to 38.4 µM
Procedure, shortened: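 GLuc-SERCaMP-expressing SH-SY5Y cells, pretreated 16 h with compound, are challenged with thapsigargin to empty ER calcium stores; after 4 h, coelenterazine is added directly to the medium and luminescence is imaged.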

| Structure (SMILES) | Potency |
| --- | --- |
| CCCC[C@@]1(C2CCCC2)Cc2cc(OCC(=O)O)c(Cl)c(Cl)c2C1=O | inactive |
| CN(C)S(=O)(=O)c1ccc2c(c1)/C(=C/c1cc3c([nH]1)CCCC3)C(=O)N2 | inactive |
| O=c1onc2cnc3ccccc3n12 | inactive |
| CO/N=C(\C(=O)N[C@@H]1C(=O)N2C(C(=O)O)=C(CSc3nc(=O)c(O)nn3C)CSC12)c1csc(N)n1 (stereo partly drawn) | inactive |
| CCCn1c(=O)c(C)cn2nc(N)nc12 | inactive |
| CC(=O)N[C@@H](Cc1c[nH]c2ccccc12)C(=O)OCc1cc(C(F)(F)F)cc(C(F)(F)F)c1 | inactive |
| Nc1ncnc2c1ncn2C1CCCC1 | inactive |
| Nc1nc2c(cnn2CCc2ccccc2)c2nc(-c3ccco3)nn12 | inactive |
| CCCCCCC/C=C\CCCCCCCCC(=O)O | inactive |
| COc1cc(/C=C(\C#N)C(=O)Nc2nnc(C(F)(F)F)s2)ccc1OCc1ccc(C(F)(F)F)cc1C(F)(F)F | inactive |
| O=C(O)C1CCCNC1 (stereo not drawn) | inactive |
| CC(O)C(O)[C@H]1CNc2nc(N)[nH]c(=O)c2N1 (stereo partly drawn) | inactive |
| CCn1c(=O)[nH]c2cc(Cl)c(Cl)cc21 | inactive |
| CCCCCCCCCCC/C=C\C(C)(C)/C=C\CCCC(=O)O | inactive |
| CC1CCN(CC[C@H]2CCCN2S(=O)(=O)c2cccc(O)c2)CC1 | inactive |
| O=C(O)/C(=C/c1c(C(=O)O)[nH]c2cc(Cl)cc(Cl)c12)c1ccccc1 | inactive |
| C[C@@H](NCCc1ccc(O)cc1)[C@@H](O)c1ccc(O)cc1 | inactive |
| N[C@@H](Cc1ccc(O)c(I)c1)C(=O)O | inactive |
| CN(C)CCCc1cc(C(=O)Nc2ccc(-c3ccncc3)cc2)ccc1O | inactive |
| N=C(N)c1ccc(OCCCCCOc2ccc(C(=N)N)cc2)cc1 (tested in a mixture with another compound) | inactive |
| NC[C@@H]1O[C@H](c2ccccc2)Cc2c1ccc(O)c2O | inactive |
| Cc1cc(Cn2cnc3c2C[C@@H](C(=O)O)N(C(=O)C(c2ccccc2)c2ccccc2)C3)ccc1N | inactive |
| CC(C)[C@@H]1CC[C@@H](C)C[C@@H]1P(=O)(c1ccccc1)c1ccccc1 | inactive |
| C=CCN1CCc2c(cc(O)c(O)c2Br)[C@@H](c2ccccc2)C1 | inactive |
| CCN1C(=O)C=CC1=O | inactive |
